Consider nine molecules from PubChem BioAssay (NCI).

Test [1] is described as follows: NCI Yeast Anticancer Drug Screen. Data for the rad50 strain (AID 155).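 Also: 0% = growth of vehicle-only cultures of the same strain.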 Conditions: S. cerevisiae rad50 strain growth inhibition, hits give high values. Summed up: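 Compounds were tested on a yeast strain with an engineered DNA damage repair alteration; the reported value is growth inhibition normalised to vehicle treatment.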
A short description of test [2]: NCI Yeast Anticancer Drug Screen. Data for the mec2-1 strain (AID 157). Conditions: S. cerevisiae mec2-1 strain, hits give high values. In a few lines:
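Strain: mec2-1 (DNA repair/cell cycle alteration). Compound exposure, then growth measured; inhibition expressed relative to vehicle.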

Test [3] in a line: NCI Yeast Anticancer Drug Screen. Data for the sgs1 mgt1 strain (AID 161).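 Also: 0% = growth of cultures given vehicle only.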 Conditions: S. cerevisiae sgs1 mgt1 strain, hits give high values. In a few lines:
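Genetically altered yeast, compound exposure, growth inhibition relative to vehicle.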

Test [4] is described as follows: NCI Yeast Anticancer Drug Screen. Data for the cln2 rad14 strain (AID 165).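 Also: 0% = growth equal to vehicle treated cultures.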 Conditions: S. cerevisiae cln2 rad14 strain, hits give high values. Summed up: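 Compounds are applied to the cln2 rad14 yeast strain, and growth is then compared with that of vehicle-treated cultures to give inhibition.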
The nature of test [5]: NCI Yeast Anticancer Drug Screen. Data for the bub3 strain (AID 167). Conditions: S. cerevisiae bub3 mutant strain, hits give high values. In a few lines: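 Growth of a checkpoint-deficient yeast mutant is measured after compound exposure. Values represent inhibition relative to vehicle.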
A short description of test [6]: NCI Yeast Anticancer Drug Screen. Data for the mlh1 rad18 strain (AID 175). Conditions: S. cerevisiae mlh1 rad18 strain growth inhibition, hits give high values. In a few lines:
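Read-out is yeast growth inhibition, calculated against vehicle-only controls. The compound was applied to a strain engineered with DNA damage repair alterations.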

Setting [7] is: at 5.0 µM (retest, dose inferred, filed as 0.5).
Where [8] appears, read: at 50.0 µM (retest, dose inferred, filed as 5.0).

This is part of a sample that, as a whole, favours compounds with a hit. Of some 79,000 tested, about 15% had one in any assay. A number with no mark means an inactive call. Active and inactive are the calls of the source. Rule as the data show it: active = growth inhibition above about 70%; inactive = the rest.

As to `CCC1CN2CCc3cc(OC)c(OC)cc3C2CC1CC1c2cc(OC)c(OC)cc2CCN1C(=O)C(Cc1c[nH]c2ccccc12)NC(=O)OC(C)(C)C` (configuration not stated), the growth inhibition in test [1] (setting [7]) was -4%; in test [1] (setting [8]), 97% (active); in test [1] (at 50.0 µM), 96.8% (active); in test [2] (setting [7]), -6%; in test [2] (setting [8]), 98% (active); in test [2] (at 50.0 µM), 88.3% (active). Also, the growth inhibition in test [3] (setting [7]) is -5%; in test [3] (setting [8]), 49%; in test [3] (at 50.0 µM) it was 53%; in test [4] (setting [7]), -13%; in test [4] (setting [8]), 98% (active); in test [4] (at 50.0 µM) it was 93.5% (active). The growth inhibition was -5% in test [5] (setting [7]); 98% (active) in test [5] (setting [8]); 59.5% in test [5] (at 50.0 µM); -3% in test [6] (setting [7]); 98% (active) in test [6] (setting [8]); 93.8% (active) in test [6] (at 50.0 µM).
On to `C[n+]1c(-c2ccc(/C=N/Nc3ccnc(N/N=C/c4ccc(-c5cn6ccccc6[n+]5C)cc4)n3)cc2)cn2ccccc21`, for which the growth inhibition was 99% (active) in test [1] (setting [7]); 99% (active) in test [1] (setting [8]); 99.3% (active) in test [1] (at 50.0 µM); 100% (active) in test [2] (setting [7]); 99% (active) in test [2] (setting [8]); 99.5% (active) in test [2] (at 50.0 µM). In addition, the growth inhibition in test [3] (setting [7]) was 99% (active); in test [3] (setting [8]), 99% (active); in test [3] (at 50.0 µM) it was 99.2% (active); in test [4] (setting [7]), 98% (active); in test [4] (setting [8]), 99% (active); in test [4] (at 50.0 µM), 99.3% (active). Further, the growth inhibition is 99% (active) in test [5] (setting [7]); 99% (active) in test [5] (setting [8]); 99.4% (active) in test [5] (at 50.0 µM); 99% (active) in test [6] (setting [7]); 99% (active) in test [6] (setting [8]); 99.2% (active) in test [6] (at 50.0 µM).
For `CCOC(=O)C(=N\Nc1c(C)cccc1C)/C(C)=N\NC(N)=S`, the growth inhibition is -17% in test [1] (setting [7]); 15% in test [1] (setting [8]); 64.7% in test [1] (at 50.0 µM); -7% in test [2] (setting [7]); 25% in test [2] (setting [8]); 32.6% in test [2] (at 50.0 µM). The growth inhibition in test [3] (setting [7]) is 7%; in test [3] (setting [8]), 45%; in test [3] (at 50.0 µM), 58.2%; in test [4] (setting [7]), -13%; in test [4] (setting [8]) it was -9%; in test [4] (at 50.0 µM), 54.8%. Also, the growth inhibition in test [5] (setting [7]) is -3%; in test [5] (setting [8]) it was 4%; in test [5] (at 50.0 µM) it was 51.5%; in test [6] (setting [7]) it was 11%; in test [6] (setting [8]), 42%; in test [6] (at 50.0 µM) it was 69.2%.
For `CCCCCCCCCCCCSC(=NCC)NCC`, the growth inhibition was 89% (active) in test [1] (setting [7]); 99% (active) in test [1] (setting [8]); 99.6% (active) in test [1] (at 50.0 µM); 79% (active) in test [2] (setting [7]); 100% (active) in test [2] (setting [8]); 99.8% (active) in test [2] (at 50.0 µM). Besides, the growth inhibition in test [3] (setting [7]) is 98% (active); in test [3] (setting [8]), 100% (active); in test [3] (at 50.0 µM), 48.8%; in test [4] (setting [7]) it was 59%; in test [4] (setting [8]), 99% (active); in test [4] (at 50.0 µM), 99.1% (active). For the same molecule, the growth inhibition was 96% (active) in test [5] (setting [7]); 100% (active) in test [5] (setting [8]); 99.6% (active) in test [5] (at 50.0 µM); 89% (active) in test [6] (setting [7]); 99% (active) in test [6] (setting [8]); 99.5% (active) in test [6] (at 50.0 µM).
As to `O=C(CCCCOCCCCC(=O)OCC1CCCO1)OCC1CCCO1` (configuration not stated), the growth inhibition in test [1] (setting [7]) was -1%; in test [1] (setting [8]), -2%; in test [1] (at 50.0 µM), 9.1%; in test [2] (setting [7]) it was 0%; in test [2] (setting [8]) it was 2%; in test [2] (at 50.0 µM) it was 16.9%. The growth inhibition in test [3] (setting [7]) is -91%; in test [3] (setting [8]), 4%; in test [3] (at 50.0 µM) it was 45%; in test [4] (setting [7]) it was 2%; in test [4] (setting [8]), -9%; in test [4] (at 50.0 µM), 10.3%. For the same molecule, the growth inhibition was -4% in test [5] (setting [7]); -3% in test [5] (setting [8]); 13.5% in test [5] (at 50.0 µM); -1% in test [6] (setting [7]); -12% in test [6] (setting [8]); 18.1% in test [6] (at 50.0 µM).
Take `O=C1CC(O)CC(=O)C1=C(O)CCCCCCCCCCc1ccccc1` (configuration not stated): the growth inhibition in test [1] (setting [7]) was 25%; in test [1] (setting [8]), 41%; in test [1] (at 50.0 µM) it was 66.4%; in test [2] (setting [7]), 25%; in test [2] (setting [8]), 39%; in test [2] (at 50.0 µM) it was 85.3% (active). Also, the growth inhibition in test [3] (setting [7]) was 36%; in test [3] (setting [8]), 57%; in test [3] (at 50.0 µM), 74.2% (active); in test [4] (setting [7]) it was 24%; in test [4] (setting [8]), 33%; in test [4] (at 50.0 µM) it was 81.5% (active). Besides, the growth inhibition was 30% in test [5] (setting [7]); 54% in test [5] (setting [8]); 85.7% (active) in test [5] (at 50.0 µM); 40% in test [6] (setting [7]); 62% in test [6] (setting [8]); 65.8% in test [6] (at 50.0 µM).
For `O=C1C=CC(=O)N1c1ccc(Cl)cc1`, the growth inhibition is 79% (active) in test [1] (setting [7]); 97% (active) in test [1] (setting [8]); 91.6% (active) in test [1] (at 50.0 µM); 79% (active) in test [2] (setting [7]); 99% (active) in test [2] (setting [8]); 93.1% (active) in test [2] (at 50.0 µM). Also, the growth inhibition was 95% (active) in test [3] (setting [7]); 100% (active) in test [3] (setting [8]); 92.8% (active) in test [3] (at 50.0 µM); 54% in test [4] (setting [7]); 101% (active) in test [4] (setting [8]); 84.8% (active) in test [4] (at 50.0 µM). Besides, the growth inhibition in test [5] (setting [7]) was 101% (active); in test [5] (setting [8]), 100% (active); in test [5] (at 50.0 µM), 92.1% (active); in test [6] (setting [7]), 80% (active); in test [6] (setting [8]), 99% (active); in test [6] (at 50.0 µM) it was 92% (active).
Regarding `c1ccc2c(c1)OCC(CN1CCN(CC3COc4ccccc4O3)CC1)O2` (configuration not stated), the growth inhibition in test [1] (setting [7]) is 41%; in test [1] (setting [8]), 57%; in test [1] (at 50.0 µM), 76.7% (active); in test [2] (setting [7]) it was 36%; in test [2] (setting [8]), 51%; in test [2] (at 50.0 µM), 67%. Also, the growth inhibition is 47% in test [3] (setting [7]); 55% in test [3] (setting [8]); 77.7% (active) in test [3] (at 50.0 µM); 52% in test [4] (setting [7]); 58% in test [4] (setting [8]); 84% (active) in test [4] (at 50.0 µM). For the same molecule, the growth inhibition in test [5] (setting [7]) is 47%; in test [5] (setting [8]) it was 60%; in test [5] (at 50.0 µM), 67.9%; in test [6] (setting [7]) it was 47%; in test [6] (setting [8]) it was 60%; in test [6] (at 50.0 µM) it was 81.2% (active).
For `CCN(CC)c1ccc(NC(C(=O)c2ccc(Cl)cc2)c2ccc(Cl)cc2)cc1` (configuration not stated), the growth inhibition in test [1] (setting [7]) was -7%; in test [1] (setting [8]), -10%; in test [1] (at 50.0 µM) it was 91.3% (active); in test [2] (setting [7]) it was -2%; in test [2] (setting [8]), -10%; in test [2] (at 50.0 µM), 91.2% (active). In addition, the growth inhibition in test [3] (setting [7]) is -6%; in test [3] (setting [8]), -9%; in test [3] (at 50.0 µM), 96.2% (active); in test [4] (setting [7]) it was 2%; in test [4] (setting [8]) it was -11%; in test [4] (at 50.0 µM) it was 93.3% (active). The growth inhibition in test [5] (setting [7]) was -1%; in test [5] (setting [8]), 8%; in test [5] (at 50.0 µM), 86.3% (active); in test [6] (setting [7]) it was -2%; in test [6] (setting [8]), -8%; in test [6] (at 50.0 µM), 95.6% (active).
